# Experimental data: PubChem BioAssay
# Several values for one entry are separate records, joined by “and”; a condition that tells them apart may be missing. Identical values can stand only once. Activity calls are given as the source filed them.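 Rule for the calls, unless noted: active = normalized viability below 100% at a tested concentration; inactive = the rest.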
# Legend:
# [1] = viability loss with induced miR-34 in A549 – imaging, A549 dox-inducible miR-34, nuclei and caspase counts, primary screen (AID 1347080;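 active = compounds whose cell count with miR-34 switched on is under 0.7 times the count with it off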); conditions: A549 miR-34 inducible, Hoechst nuclei count, 48 h
# [2] = compounds altering HSF1 focus formation in cells – imaging, Selleck Cancer Library (AID 1347162; in the data active = plate-normalised HSF1 focus index below about 0.46); conditions: human cells, HSF1 nuclear foci imaging, at 10 µM; SSMD: measured here: HSF1 foci SSMD mean; cell count: measured here: cell number; plate-normalised HSF1 focus index: stronger effect = lower value
# [3] = MELAS cybrid and Rieske KO viability enhancers – cell-based, MELAS cybrids, Rieske KO mouse fibroblasts, CellTiter-Glo, primary screen (AID 1508586;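 active = mean z-score across replicates of 1.96 or higher in either the MELAS or the Rieske mutant cell line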;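 note: z relative to plate mean and SD of compound and empty wells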); conditions: low glucose
# [4] = drug combination growth inhibition, ovarian cancer – cell-based, oncology-focused library, rucaparib conditional, profiling panel (AID 1508598); conditions: patient-derived ovarian cancer cells, CellTiter-Glo viability, 144 h, stronger effect = lower value
# [5] = compounds altering circadian rhythm period length – cell-based, LOPAC library, luminescence reporter (AID 2774; call rule not given here;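 note: values are relative to mean of DMSO wells on each plate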); conditions: circadian reporter cells, at 7 µM, actives lie on both sides
# [6] = compounds altering viability of human ES cells (AID 493140; call rule not given here;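 note: cells exposed to compounds for four days before counting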); conditions: human embryonic stem cell survival screen; stronger effect = higher value
# [7] = P. berghei load reduction in hepatocytes – cell-based, HepG2, luciferase luminescence, HepG2 viability, primary screen (AID 624349; in the data active = parasite load remaining mostly below about 12%, no sharp cut-off; inactive = mostly above about 10%;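 note: 100% = mean of DMSO negative control wells on the same plate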); conditions: P. berghei liver stage in HepG2, luciferase luminescence, concentration not given here; parasite load remaining: stronger effect = lower value; viability: measured here: HepG2 viability without parasites
# [8] = test system: Hepatitis C virus NS3 helicase; test: blockers of NS3h binding to ssDNA – biochemical, fluorescence polarization, LOPAC1280 library, primary screen (AID 687035; in the data active = inhibition above about 37%); conditions: Purified HCV NS3 helicase, Cy5-dT15 ssDNA binding fluorescence polarization; stronger effect = higher value; concentration not given here
# [9] = compounds altering Cy5-DNA-NS3h complex signal – biochemical, LOPAC1280, artefact control for HCV NS3 helicase inhibitor project (AID 687037; call rule not given here); conditions: Cy5-DNA-NS3h complex fluorescence interference counterscreen
# [10] = blockers of cellular phospholipid synthesis – cell-based, LOPAC library, screen 4, primary screen (AID 1347384; call rule not given here); conditions: animal cells, phospholipid biosynthesis inhibition screen; at 10 µM
# [11] = galactose survival enhancers in mitochondrial complex I cybrids – cell-based, galactose medium, ATP luminescence, primary screen (AID 1645843;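 active = z-score of at least 1.8 in each of two replicates, scored against plate mean and spread of sample wells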;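 note: positive z means more ATP and so rescue of galactose-driven cybrid death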); conditions: complex I mutant cybrid cells, 72 h, stronger effect = higher value
# [12] = stronger effect = lower value, cell number ratio, induced over uninduced
# [13] = measured here: relative caspase fold change +Dox/-Dox
# [14] = measured here: total cells with miR-34 induction, stronger effect = lower value
# [15] = measured here: total cells without miR-34 induction
# [16] = MELAS cybrid survival, CellTiter-Glo 48 h, stronger effect = higher value
# [17] = Rieske KO mouse fibroblast survival, CellTiter-Glo 72 h
smiles,measurement,setting,value
COc1ccc(C2=NC(c3ccc(Cl)cc3)C(c3ccc(Cl)cc3)N2C(=O)N2CCNC(=O)C2)c(OC(C)C)c1 (stereo not given),fold change,[1]; [12],0.914 (inactive) and 0.912 (inactive) and 0.921 (inactive)
same,fold change,[1]; [13],0.374 and 0.688 and 0.486
same,cell count,[1]; [14],2920 and 2710 and 7580
same,cell count,[1]; [15],3200 and 2970 and 8230
same,SSMD,[2],2.83
same,cell count,[2],7540
same,plate-normalised HSF1 focus index,[2],1.18 (inactive)
same,z-score,[3]; [16],0.254 (inactive) and -0.293 (inactive) and -0.371 (inactive)
same,z-score,[3]; [17],0.0375 and 0.393 and 0.654
same,viability,"[4]; at 0.000305 µM, OCI-C5x cells, with rucaparib 10 µM, 100% = cells with rucaparib alone",120% (inactive)
same,viability,"[4]; at 0.000305 µM, OCI-C5x cells, without rucaparib",129% (inactive)
same,viability,"[4]; at 0.000305 µM, OCI-P5x cells, with rucaparib 20 µM, 100% = cells with rucaparib alone",108% (inactive)
same,viability,"[4]; at 0.000305 µM, OCI-P5x cells, without rucaparib",104% (inactive)
same,viability,"[4]; at 0.00122 µM, OCI-C5x cells, with rucaparib 10 µM, 100% = cells with rucaparib alone",116% (inactive)
same,viability,"[4]; at 0.00122 µM, OCI-C5x cells, without rucaparib",136% (inactive)
same,viability,"[4]; at 0.00122 µM, OCI-P5x cells, with rucaparib 20 µM, 100% = cells with rucaparib alone",104% (inactive)
same,viability,"[4]; at 0.00122 µM, OCI-P5x cells, without rucaparib",93.6% (active)
same,viability,"[4]; at 0.00488 µM, OCI-C5x cells, with rucaparib 10 µM, 100% = cells with rucaparib alone",112% (inactive)
same,viability,"[4]; at 0.00488 µM, OCI-C5x cells, without rucaparib",124% (inactive)
same,viability,"[4]; at 0.00488 µM, OCI-P5x cells, with rucaparib 20 µM, 100% = cells with rucaparib alone",96.2% (active)
same,viability,"[4]; at 0.00488 µM, OCI-P5x cells, without rucaparib",91.7% (active)
same,viability,"[4]; at 0.0195 µM, OCI-C5x cells, with rucaparib 10 µM, 100% = cells with rucaparib alone",110% (inactive)
same,viability,"[4]; at 0.0195 µM, OCI-C5x cells, without rucaparib",128% (inactive)
same,viability,"[4]; at 0.0195 µM, OCI-P5x cells, with rucaparib 20 µM, 100% = cells with rucaparib alone",97% (active)
same,viability,"[4]; at 0.0195 µM, OCI-P5x cells, without rucaparib",93.4% (active)
same,viability,"[4]; at 0.0781 µM, OCI-C5x cells, with rucaparib 10 µM, 100% = cells with rucaparib alone",108% (inactive)
same,viability,"[4]; at 0.0781 µM, OCI-C5x cells, without rucaparib",124% (inactive)
same,viability,"[4]; at 0.0781 µM, OCI-P5x cells, with rucaparib 20 µM, 100% = cells with rucaparib alone",102% (inactive)
same,viability,"[4]; at 0.0781 µM, OCI-P5x cells, without rucaparib",95.5% (active)
same,viability,"[4]; at 0.313 µM, OCI-C5x cells, with rucaparib 10 µM, 100% = cells with rucaparib alone",113% (inactive)
same,viability,"[4]; at 0.313 µM, OCI-C5x cells, without rucaparib",115% (inactive)
same,viability,"[4]; at 0.313 µM, OCI-P5x cells, with rucaparib 20 µM, 100% = cells with rucaparib alone",97.6% (active)
same,viability,"[4]; at 0.313 µM, OCI-P5x cells, without rucaparib",86.9% (active)
same,viability,"[4]; at 1.25 µM, OCI-C5x cells, with rucaparib 10 µM, 100% = cells with rucaparib alone",103% (inactive)
same,viability,"[4]; at 1.25 µM, OCI-C5x cells, without rucaparib",111% (inactive)
same,viability,"[4]; at 1.25 µM, OCI-P5x cells, with rucaparib 20 µM, 100% = cells with rucaparib alone",91.3% (active)
same,viability,"[4]; at 1.25 µM, OCI-P5x cells, without rucaparib",89.1% (active)
same,viability,"[4]; at 5 µM, OCI-C5x cells, with rucaparib 10 µM, 100% = cells with rucaparib alone",109% (inactive)
same,viability,"[4]; at 5 µM, OCI-C5x cells, without rucaparib",104% (inactive)
same,viability,"[4]; at 5 µM, OCI-P5x cells, with rucaparib 20 µM, 100% = cells with rucaparib alone",82.1% (active)
same,viability,"[4]; at 5 µM, OCI-P5x cells, without rucaparib",90.4% (active)
O=C(O)CNC(=O)C(CS)Cc1ccccc1 (stereo not given),period change,[5],-0.18 h (inactive)
same,survival,[6],4.92 (inactive)
same,parasite load remaining,[7],144% (inactive) and 78.5% (inactive)
same,viability,[7],103% and 75.5%
same,inhibition,[8],0% (inactive)
same,fluorescence ratio (interference),[9],1 (inactive)
same,fold change,[1]; [12],0.968 (inactive) and 0.835 (inactive) and 1 (inactive)
same,fold change,[1]; [13],1.08 and 1.52 and 1.29
same,cell count,[1]; [14],9910 and 8670 and 5950
same,cell count,[1]; [15],10200 and 10400 and 5920
same,outcome,[10],inactive
same,z-score,[3]; [16],-0.922 (inactive)
same,z-score,[3]; [17],0.154
same,z-score,[11],0.48 (inactive)
